Measured values taken from PubChem BioAssay (NCI).
The panel holds about 83,000 compounds, 20% with a hit somewhere; the sample as a whole holds those more often.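 Cell lines were cultured in 96-well plates, exposed to a single compound concentration, and assessed for percent growth 48 hours later.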 A number with no mark means an inactive call. Active and inactive are the calls of the source. The calls were made as follows: active = growth percent below 10; inactive = the rest.

Each molecule was assayed on OVCAR-4 ovarian (assay: NCI-60 one-dose screen, 48 h (100 = growth as untreated, 0 = no growth, -100 = all killed)). Details: 10 µM unless noted.
`COC(=O)[C@]12CC[C@@H](C)[C@H](C)[C@@H]1C1=CC[C@@H]3[C@@]4(C)C[C@@H](OC(C)=O)[C@H](O)[C@@](C)(COC(C)=O)[C@@H]4[C@H](O)C[C@@]3(C)[C@]1(C)CC2` was tested, and the growth was -70.3% (active).
In the case of `N#Cc1c(-c2ccco2)nc2c(c(-c3ccccc3)nn2-c2ccccc2)c1-c1ccc(O)cc1`, the growth is reported as 77.7%.
With `CC(=O)c1c(C)[nH]c(-c2nc3ccc(N4CCN(C)CC4)cc3[nH]2)c1-c1ccc2c(c1)OCCO2` the growth was 43%.
In the case of `COc1ccc(C(=O)c2ccc(C)cc2)c(OC)c1OC`, the growth is reported as 99.7%.
`C[C@H]1OC(=O)/C=C/[C@@H](O)[C@@H](O)CCCCCCCC[C@@H]1O` showed a growth of 101%.
In the case of `COc1ccccc1-n1cnc(N)c1C(=O)c1cc(OC)c(OC)c(OC)c1`, the growth is reported as 65.9%.
With `COc1ccc(/C=C(\C#N)c2cc3ccccc3n2S(C)(=O)=O)cc1` the growth was 93.4%.
`Cc1cccc2c1NC(=O)[C@@]21[C@H](C(=O)c2ccccc2)[C@]2(C(=O)Nc3ccccc32)[C@H]2CCCN21` was tested, and the growth was -20.3% [100 µM] (active).
With `N=c1ccc2nc3c(cc(N)c4ccccc43)oc-2c1` the growth was -100% (active).
`COc1cccc(-c2nn(-c3ccccc3)cc2-c2ccnc(NCCCNS(=O)(=O)c3ccc(Br)cc3)c2)c1` was tested, and the growth was 46.5%.
Molecule `Cc1ccc(-c2nn(Cc3cn(-c4cc(C)nc5ccccc45)nn3)c3ncnc(N)c23)cc1` has a growth of 51.7%.
`COc1ccc2c(c1)c1nc3cc(C)c(C)cc3nc1n2CCN(C)C` showed a growth of 19.8%.
Work on `CC(=O)n1c(/C(C#N)=C/c2ccc(N(C)C)cc2)cc2ccccc21` yielded a growth of 76.8%.
Molecule `C[C@H]1[C@H]2C3=CC[C@@H]4[C@@]5(C)C/C(=C/c6ccco6)C(=O)C(C)(C)[C@@H]5CC[C@@]4(C)[C@]3(C)CC[C@@]2(C(=O)N2CCOCC2)CC[C@@H]1C` has a growth of 50.1%.
In the case of `Fc1ccc(Nc2ccc3c(OCCCN4CCOCC4)cccc3n2)cc1F`, the growth is reported as 79%.
With `COc1cccc(-c2nn(-c3ccccc3)cc2-c2ccnc(NCCNS(=O)(=O)c3ccc(C(F)(F)F)cc3)c2)c1` the growth was 31.2%.
Work on `Cn1cnc2c1c(=O)n(CCC(=O)Nc1ccc(F)cc1)c(=O)n2C` yielded a growth of 109%.
Work on `COCCNC1=C(Cl)C(=O)c2ccccc2C1=O` yielded a growth of 93.6%.
`CCCCn1c(-c2ccc(O)cc2)cn2c3c(=O)[nH]c(=O)n(C)c3nc12` gave a growth of 82.2%.
`Cc1ccc(N(CC(=O)Nc2ccc(S(=O)(=O)NC3CCN(C)CC3)cc2)S(=O)(=O)c2ccc(Cl)cc2)cc1` gave a growth of 87.8%.
Work on `CC(=O)OC[C@]12CC[C@@H](/C(C)=N/O)[C@@H]1[C@H]1CC[C@@H]3[C@@]4(C)CCCNC(C)(C)[C@@H]4CC[C@@]3(C)[C@]1(C)CC2` yielded a growth of 53.9%.
In the case of `Clc1ccc(Cn2cc(-c3nc4ccc(Br)nc4n3Cc3ccc(Cl)cc3)c3cccnc32)cc1`, the growth is reported as 87.6%.
For `CN1CCN(CCOc2ccc(-c3cnc4c(-c5cccc(F)c5)cnn4c3)cc2)CC1`, the growth was 65.5%.
Molecule `CN1CCN(c2nc(-c3csc(-c4cccs4)n3)cc3ccccc23)CC1` has a growth of 57.9%.
Molecule `CCN(CC)CCCCCCNc1ccnc2cc(Cl)ccc12` has a growth of 75.2%.
For `CCCCCCCC(=O)SCC/C=C/[C@@H]1CC(=O)NCc2cccc(n2)CN(Cc2ccc(Cl)cc2)CC(=O)N[C@@H](C(C)C)C(=O)O1`, the growth was 28%.
In the case of `c1cc(N2CCCC2)c2nc(-c3[nH]ncc3Nc3ncnc4[nH]ccc34)[nH]c2c1`, the growth is reported as -13.6% (active).
Work on `COc1ccc(C2=NN(c3nc(-c4ccc(OC)cc4)c(C#N)c(=O)n3C)C(=O)CC2)cc1` yielded a growth of 105%.
With `Cc1ccc(S(=O)(=O)Nc2ccc(-c3cc(-c4cccc(F)c4)c(C#N)c(N)n3)cc2)cc1` the growth was -63.4% (active).
In the case of `CC(C)(C)c1ccc(OCCCCCCCN2CCNCC2)cc1`, the growth is reported as 54%.
`COC(=O)CNc1nc(N(C)O)nc(N(C)O)n1` gave a growth of 29.3%.
In the case of `COc1cc2ncnc(Nc3ccc(Oc4ccnc(C)c4)c(C)c3)c2cc1NC(=O)CC1CCSS1` (centres undefined), the growth is reported as 6.57% (active).
`C=C(C)[C@@H]1CC[C@]2(C)[C@H](CC[C@@H]3[C@H]4[C@H]5OC[C@@]4(CCC5(C)C)CC[C@]32C)[C@@]1(C)CCCN` was tested, and the growth was 70.2%.
`c1ccc(-c2nc(Nc3ccc(-c4nc5ccccc5[nH]4)cc3)nc(N3CCOCC3)n2)cc1` was tested, and the growth was -47.2% (active).
